Here are results for five compounds from PubChem BioAssay.

Test [1] is described as follows: small molecules captured by biotinylated probe aFSTL3 – biochemical, small-molecule microarray, fluorescence 635/667, stem cell growth factor project, primary screen (AID 1064).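 Also: measures binding of the biotinylated anti-FSTL3 antibody to printed compounds.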 As to conditions: higher = more signal.
Test [2] in a line: binders from COS7 lysate, DM2A8 probe, primary screen, torsin A project, cell lysate, small-molecule microarray, fluorescence 635/667 (AID 1065). As to conditions: higher = more signal, COS7 lysate expressing mutant human TOR1A.
Test [3] in a line: small molecules captured by biotinylated probe aFGF2 – biochemical, small-molecule microarray, fluorescence 635/667, stem cell growth factor project, primary screen (AID 1067).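 Also: measures binding of biotinylated aFGF2 protein to printed compounds on slides; z-score merges feature fluorescence and signal-to-noise across triplicate slides.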 As to conditions: higher = more signal.
Test [4] is described as follows: small molecules captured by biotinylated probe aFGF10 – biochemical, small-molecule microarray, fluorescence 635/667, stem cell growth factor project, primary screen (AID 1071).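 Also: score merges 667 nm spot intensity and signal to noise from triplicate slides.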 As to conditions: higher = more signal.
Test [5] deals with Neurogenic locus notch homolog protein 2 (Homo sapiens) (UniProt Q04721). Nature of the test: small molecules binding Notch2 protein – biochemical, small-molecule microarray, 635 nm fluorescence, stem cell growth factors, primary screen (AID 1073). As to conditions: higher = more signal.
The target of test [6] is Pro-neuregulin-1, membrane-bound isoform (Homo sapiens) (UniProt Q02297). Nature of the test: small molecules binding neuregulin-1 protein – biochemical, small-molecule microarray, fluorescence 635/667, psychiatric disease protein project, primary screen (AID 1075).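 Also: score combines 667 nm spot fluorescence with signal to noise.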 The conditions noted are these: NRG1 binding, 635 nm fluorescence, higher = more signal.
Test [7] relates to Neuregulin-1 EGF-like domain. Nature of the test: small molecules binding NRG1 EGF domain – biochemical, small-molecule microarray, 635 nm fluorescence, primary screen (AID 1081).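 Also: binding of the protein to compounds printed on small-molecule microarray slides.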 The conditions noted are these: higher = more signal.
Test [8] can be described thus: FRG1 expression reporter modulators in myotubes – cell-based, C2C12 myotubes, firefly/Renilla luciferase, luminescence, FRG1 inhibition for FSHD, primary screen (AID 1084). As to conditions: FRG1 promoter luciferase, higher = more signal, called active from +8 up or from −8 down.
Test [9] is described as follows: small molecules captured by biotinylated probe aFST – biochemical, small-molecule microarray, fluorescence 635/667, stem cell growth factor project, primary screen (AID 1086).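 Also: score merges 667 nm fluorescence with signal-to-noise of each printed compound spot.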 As to conditions: higher = more signal.
Test [10] is described as follows: binders of probe aHhip on microarray, primary screen, stem cell growth factor project, biochemical, small-molecule microarray, fluorescence 635/667 (AID 1087).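 Also: score merges spot fluorescence at 667nm with spot signal to noise ratio.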 The conditions noted are these: higher = more signal.
For test [11], the system named is PRMT1 (protein arginine N-methyltransferase 1). Nature of the test: small molecules binding arginine methyltransferase PRMT1 – biochemical, small-molecule microarray, 635 nm fluorescence, primary screen (AID 1088).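 Also: binding of Prmt1 protein to compounds spotted on small-molecule microarray slides.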 As to conditions: higher = more signal.
The nature of test [12]: growth effects on S. cerevisiae YJM789 – YJM789 clinical isolate, OD600, 24 h, basal, primary screen (AID 1089).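 Also: growth of clinical yeast isolate S. cerevisiae YJM 789 seeded 1000 cells per well; test concentration not given here.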 As to conditions: higher = more signal, called active from +8 up or from −8 down.
Test [13] in a line: S. pombe growth modifiers, basal conditions – strain 972, OD600, 24 h, no modulator, primary screen (AID 1090).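 Also: basal condition with compound alone and no growth modifier present; test concentration not given here.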 The conditions noted are these: S. pombe 972 growth, higher = more signal, called active from +8 up or from −8 down.
Test [14] in a line: budding yeast growth modifiers under rapamycin – strain BY4716, OD600, 96 h, primary screen (AID 1091). Also: test concentration not given here. The conditions noted are these: S. cerevisiae BY4716 + rapamycin, higher = more signal, called active from +8 up or from −8 down.
Test [15] has as its target Torsin-1A-interacting protein 2 (Homo sapiens) (UniProt Q8NFQ8). Nature of the test: small molecules binding lysate-expressed LULL1 – cell lysate, human LULL1 lysate, 635/667 nm fluorescence, primary screen (AID 1092).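 Also: probe is lysate of COS7 cells overexpressing human LULL1; score merges per-feature 667 nm fluorescence with signal-to-noise.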 As to conditions: small-molecule microarray, hLULL1 lysate binding, 635 nm fluorescence; higher = more signal.
A short description of test [16]: optical density change of DRC41 E. coli – strain DRC41, OD650, 24 h, E. coli filamentation project, primary screen (AID 1093).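 Also: MC1000 strain lacking acrAB efflux and sulA so SOS filamentation is blocked; test concentration not given here.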 The conditions noted are these: E. coli DRC41 growth, higher = more signal, called active from +8 up or from −8 down.
The nature of test [17]: probe aLefty2 binding to arrayed compounds – biochemical, biotinylated probe, 635/667 nm fluorescence, primary screen (AID 1094).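 Also: score merges spot fluorescence near 667 nm with spot signal-to-noise ratio.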 The conditions noted are these: small-molecule microarray, higher = more signal.
Test [18] has as its system Noggin (protein binding on small-molecule microarray). Nature of the test: small molecules binding Noggin protein – biochemical, 635/667 nm fluorescence, primary screen (AID 1095).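 Also: score merges 667 nm feature fluorescence with signal to noise over triplicate slides.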 As to conditions: 635 nm fluorescence, higher = more signal.
The target in test [19] is Neurogenic locus notch homolog protein 3 (Homo sapiens) (UniProt Q9UM47). Nature of the test: small molecules binding NOTCH3 protein – biochemical, 635/667 nm fluorescence, primary screen (AID 1096). The conditions noted are these: small-molecule microarray, 635 nm fluorescence, higher = more signal.
A short description of test [20]: probe aEGFR binding to arrayed compounds – biochemical, biotinylated probe, 635/667 nm fluorescence, primary screen (AID 1097).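 Also: probe is a biotinylated anti-EGFR antibody binding compounds printed on slides; score combines fluorescence near 667 nm and signal to noise of each spot.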 The conditions noted are these: small-molecule microarray, higher = more signal.

The structures appear in SMILES notation. Calls of active or inactive are those of the source.

Chain of Neurogenic locus notch homolog protein 3 (Homo sapiens) (Q9UM47 whole entry, looked up): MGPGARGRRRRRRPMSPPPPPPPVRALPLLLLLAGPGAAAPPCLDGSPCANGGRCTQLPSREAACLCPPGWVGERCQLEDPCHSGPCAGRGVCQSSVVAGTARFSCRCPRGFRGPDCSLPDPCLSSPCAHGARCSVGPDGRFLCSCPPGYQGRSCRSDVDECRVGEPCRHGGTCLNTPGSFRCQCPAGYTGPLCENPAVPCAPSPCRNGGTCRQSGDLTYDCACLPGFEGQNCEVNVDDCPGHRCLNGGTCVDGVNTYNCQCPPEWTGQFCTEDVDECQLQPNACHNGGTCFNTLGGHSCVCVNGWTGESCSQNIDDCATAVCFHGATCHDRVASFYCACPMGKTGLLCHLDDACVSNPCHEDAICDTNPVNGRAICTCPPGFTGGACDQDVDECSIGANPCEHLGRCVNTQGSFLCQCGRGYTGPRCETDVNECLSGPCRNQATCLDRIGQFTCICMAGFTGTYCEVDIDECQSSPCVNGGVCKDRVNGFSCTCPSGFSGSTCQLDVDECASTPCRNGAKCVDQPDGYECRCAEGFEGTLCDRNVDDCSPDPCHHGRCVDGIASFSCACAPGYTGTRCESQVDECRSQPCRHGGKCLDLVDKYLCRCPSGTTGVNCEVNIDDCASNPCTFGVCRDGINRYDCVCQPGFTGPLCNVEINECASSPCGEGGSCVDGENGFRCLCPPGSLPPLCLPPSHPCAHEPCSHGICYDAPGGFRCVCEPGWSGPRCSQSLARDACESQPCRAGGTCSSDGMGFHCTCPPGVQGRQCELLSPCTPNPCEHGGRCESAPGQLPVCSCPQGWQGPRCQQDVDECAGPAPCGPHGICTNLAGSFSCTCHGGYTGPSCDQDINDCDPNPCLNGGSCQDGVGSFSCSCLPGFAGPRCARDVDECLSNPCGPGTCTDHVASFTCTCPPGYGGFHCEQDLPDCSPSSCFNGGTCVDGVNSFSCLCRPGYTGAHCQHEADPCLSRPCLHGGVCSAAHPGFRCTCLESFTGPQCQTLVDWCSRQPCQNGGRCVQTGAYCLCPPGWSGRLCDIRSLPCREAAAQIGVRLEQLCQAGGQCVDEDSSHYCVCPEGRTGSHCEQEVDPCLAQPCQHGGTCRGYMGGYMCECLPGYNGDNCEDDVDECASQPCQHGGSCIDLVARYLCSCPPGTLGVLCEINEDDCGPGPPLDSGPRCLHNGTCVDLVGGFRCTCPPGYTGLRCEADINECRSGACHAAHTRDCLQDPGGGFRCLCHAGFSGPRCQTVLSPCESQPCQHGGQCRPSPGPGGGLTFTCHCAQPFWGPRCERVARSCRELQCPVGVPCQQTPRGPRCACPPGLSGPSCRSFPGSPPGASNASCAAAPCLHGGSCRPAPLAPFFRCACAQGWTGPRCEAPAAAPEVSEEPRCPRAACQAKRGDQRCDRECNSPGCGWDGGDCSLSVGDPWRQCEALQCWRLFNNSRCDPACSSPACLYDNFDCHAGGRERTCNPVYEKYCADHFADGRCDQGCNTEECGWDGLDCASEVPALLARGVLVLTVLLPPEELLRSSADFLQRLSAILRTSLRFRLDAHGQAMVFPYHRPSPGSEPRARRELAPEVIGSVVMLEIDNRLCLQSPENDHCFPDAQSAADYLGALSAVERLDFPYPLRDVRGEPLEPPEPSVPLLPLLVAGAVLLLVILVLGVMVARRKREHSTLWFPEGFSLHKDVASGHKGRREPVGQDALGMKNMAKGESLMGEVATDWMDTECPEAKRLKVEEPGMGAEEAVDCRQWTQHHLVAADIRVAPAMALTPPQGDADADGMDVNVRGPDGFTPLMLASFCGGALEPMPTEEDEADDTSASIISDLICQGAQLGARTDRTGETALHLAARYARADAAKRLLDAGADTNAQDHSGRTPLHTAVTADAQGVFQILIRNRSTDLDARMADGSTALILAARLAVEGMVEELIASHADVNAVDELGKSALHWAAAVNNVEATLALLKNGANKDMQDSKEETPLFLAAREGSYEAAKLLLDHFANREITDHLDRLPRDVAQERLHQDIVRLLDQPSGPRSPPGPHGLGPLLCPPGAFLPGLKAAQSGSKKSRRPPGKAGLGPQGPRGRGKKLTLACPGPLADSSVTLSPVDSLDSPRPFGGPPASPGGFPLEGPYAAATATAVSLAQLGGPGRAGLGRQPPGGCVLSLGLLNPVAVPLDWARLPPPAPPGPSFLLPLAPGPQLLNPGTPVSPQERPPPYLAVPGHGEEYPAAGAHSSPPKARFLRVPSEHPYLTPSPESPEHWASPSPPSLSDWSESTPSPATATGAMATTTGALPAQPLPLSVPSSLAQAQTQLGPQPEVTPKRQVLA
Chain of Neurogenic locus notch homolog protein 2 (Homo sapiens) (Q04721 whole entry, looked up, canonical isoform): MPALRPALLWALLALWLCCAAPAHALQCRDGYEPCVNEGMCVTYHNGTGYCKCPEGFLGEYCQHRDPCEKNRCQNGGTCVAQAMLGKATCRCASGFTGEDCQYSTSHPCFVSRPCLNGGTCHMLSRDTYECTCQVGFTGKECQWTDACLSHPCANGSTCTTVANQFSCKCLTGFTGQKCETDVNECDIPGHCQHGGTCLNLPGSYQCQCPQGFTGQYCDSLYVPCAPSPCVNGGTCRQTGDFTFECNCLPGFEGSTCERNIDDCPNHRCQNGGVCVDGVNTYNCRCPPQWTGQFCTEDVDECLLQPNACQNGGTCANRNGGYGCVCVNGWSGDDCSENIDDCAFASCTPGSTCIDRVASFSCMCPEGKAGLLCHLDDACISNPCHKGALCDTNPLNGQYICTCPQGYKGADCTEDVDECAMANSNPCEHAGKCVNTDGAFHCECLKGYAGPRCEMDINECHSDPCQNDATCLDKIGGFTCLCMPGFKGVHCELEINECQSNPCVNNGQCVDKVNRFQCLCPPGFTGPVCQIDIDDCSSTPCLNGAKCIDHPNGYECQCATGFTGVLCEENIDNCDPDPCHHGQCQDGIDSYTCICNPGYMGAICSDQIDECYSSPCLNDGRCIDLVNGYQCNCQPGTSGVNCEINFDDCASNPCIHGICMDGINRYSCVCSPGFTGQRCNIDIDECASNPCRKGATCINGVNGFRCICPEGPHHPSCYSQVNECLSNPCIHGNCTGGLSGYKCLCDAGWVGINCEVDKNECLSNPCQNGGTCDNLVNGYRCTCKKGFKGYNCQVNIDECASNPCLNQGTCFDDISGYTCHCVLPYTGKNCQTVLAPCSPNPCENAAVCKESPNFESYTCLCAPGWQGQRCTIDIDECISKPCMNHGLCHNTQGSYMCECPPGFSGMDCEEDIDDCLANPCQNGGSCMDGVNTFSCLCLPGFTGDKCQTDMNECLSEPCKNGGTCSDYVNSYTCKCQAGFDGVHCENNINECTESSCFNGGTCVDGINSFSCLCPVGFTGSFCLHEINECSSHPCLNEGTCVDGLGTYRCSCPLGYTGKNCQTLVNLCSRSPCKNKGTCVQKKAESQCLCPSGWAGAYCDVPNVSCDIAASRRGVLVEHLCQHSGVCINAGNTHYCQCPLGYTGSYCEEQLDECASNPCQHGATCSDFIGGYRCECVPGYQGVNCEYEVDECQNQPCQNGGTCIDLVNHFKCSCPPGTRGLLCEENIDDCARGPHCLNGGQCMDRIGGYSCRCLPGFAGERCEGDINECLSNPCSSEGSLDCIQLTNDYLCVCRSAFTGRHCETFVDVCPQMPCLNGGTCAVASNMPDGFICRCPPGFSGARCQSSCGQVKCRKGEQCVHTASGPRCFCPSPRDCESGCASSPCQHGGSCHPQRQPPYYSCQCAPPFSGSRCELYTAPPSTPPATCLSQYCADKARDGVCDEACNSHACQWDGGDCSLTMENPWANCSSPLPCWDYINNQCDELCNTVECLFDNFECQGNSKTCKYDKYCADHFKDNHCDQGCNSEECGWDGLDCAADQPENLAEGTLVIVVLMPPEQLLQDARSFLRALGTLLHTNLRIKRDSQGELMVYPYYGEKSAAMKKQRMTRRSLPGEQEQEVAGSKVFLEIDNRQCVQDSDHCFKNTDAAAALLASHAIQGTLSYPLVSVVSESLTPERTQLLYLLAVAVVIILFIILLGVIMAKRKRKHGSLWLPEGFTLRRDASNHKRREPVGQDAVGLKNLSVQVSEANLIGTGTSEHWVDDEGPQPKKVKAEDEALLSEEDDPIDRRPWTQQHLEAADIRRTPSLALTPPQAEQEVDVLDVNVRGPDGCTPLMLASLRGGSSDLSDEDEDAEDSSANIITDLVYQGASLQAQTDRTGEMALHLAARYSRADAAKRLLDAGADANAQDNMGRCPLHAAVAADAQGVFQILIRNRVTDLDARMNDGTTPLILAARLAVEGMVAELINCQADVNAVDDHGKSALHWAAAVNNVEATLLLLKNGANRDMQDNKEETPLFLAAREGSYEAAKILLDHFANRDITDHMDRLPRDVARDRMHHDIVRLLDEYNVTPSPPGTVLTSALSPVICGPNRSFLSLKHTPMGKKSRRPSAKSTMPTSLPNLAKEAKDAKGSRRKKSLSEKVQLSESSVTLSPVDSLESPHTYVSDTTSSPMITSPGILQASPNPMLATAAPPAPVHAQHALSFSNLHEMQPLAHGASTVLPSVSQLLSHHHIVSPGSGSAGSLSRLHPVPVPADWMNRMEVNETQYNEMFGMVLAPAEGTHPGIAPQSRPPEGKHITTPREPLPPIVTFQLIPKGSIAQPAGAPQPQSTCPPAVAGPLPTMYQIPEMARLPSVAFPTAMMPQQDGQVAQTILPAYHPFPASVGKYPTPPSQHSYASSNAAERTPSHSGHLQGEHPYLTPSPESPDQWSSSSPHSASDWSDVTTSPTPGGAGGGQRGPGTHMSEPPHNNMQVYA

As for `C=CCC(OC(C)=O)[C@@H]1[C@@H](N(Cc2ccc(-c3cccc(C(F)(F)F)c3)o2)C(=O)c2ccc(-c3ccccc3)cc2)c2cc(OCCCO)ccc2N1C(=O)c1ccc2ccccc2n1` (stereo not given in full), the composite z-score in test [1] was -0.0375; in test [2], -0.246; in [3], -0.0266; in test [4], 0.306; in test [5] it was 0.0588; in [6] it was 0.0617. Further, the composite z-score in test [7] was -0.385; in [9] it was 0.77; in test [10], -0.0237; in [11] it was -1.08; in test [15], -0.244; in test [17], -0.0063. Further, the composite z-score in [18] is -0.0955; in test [19] it was 0.0478; in [20], -0.0656. The z-score in test [8] is -0.379 (inactive); in [12], 0.672 (inactive); in test [13], 0.789 (inactive); in test [14], 0.847 (inactive); in [16], -0.656 (inactive).
Regarding `Cc1ccc(S[C@]2(C(=O)O)CC(=O)N(Cc3ccccc3Cl)[C@@H]2c2ccc(CO)cc2I)cc1`, the composite z-score in test [1] was 0.655; in test [2] it was 0.39; in [3], 0.234; in [4], 0.107; in test [5] it was -0.442; in test [6] it was -0.0683. The composite z-score is 1.09 in [7]; 0.415 in [9]; -0.624 in test [10]; 0.765 in [11]; 0.198 in test [15]; -0.131 in test [17]. Moreover, the values for the composite z-score in [18], in test [19] and in test [20] were -0.678, -0.162 and 0.519, respectively. For the same compound, the z-score in test [8] is 0.11 (inactive); in test [12], -0.923 (inactive); in test [13] it was -1.71 (inactive); in [14], 1.21 (inactive); in test [16], -0.852 (inactive).
In the case of `COc1ccc([Si](C)(C)[C@@H]2[C@@H](CC(=O)N3Cc4ccccc4C[C@H]3CO)O[C@]3(C(=O)N(C)c4ccccc43)[C@H]2C)cc1`, the composite z-score in [1] is 0.279; in [2] it was 0.56; in [3], 0.0331; in [4], 0.686; in test [5], 0.356; in [6] it was 0.969. In addition, the composite z-score in test [7] turned out to be 1.22; in [9] it was 0.714; in test [10], 0.202; in test [11], 1.53; in test [15], 1.83; in test [17], 0.279. Besides, the composite z-score in [18] is 1.84; in test [19] it was 1.11; in test [20] it was -0.0052. In addition, the z-score in test [8] is -4.24 (inactive); in test [12] it was -0.912 (inactive); in test [13], 0.256 (inactive); in test [14], 1.86 (inactive); in [16] it was -0.0789 (inactive).
Take `O=C1N(Cc2ccccc2)Cc2ccccc2[C@@H]2OC(c3ccc(OCCCO)cc3)=N[C@]12CCS(=O)(=O)c1ccccc1`: the composite z-score is 0.184 in test [1]; -0.0546 in [2]; 0.0247 in test [3]; 0.379 in test [4]; 1.28 in test [5]; 1.48 in test [6]. Further, the composite z-score was 1.32 in test [7]; 0.297 in test [9]; -0.171 in test [10]; 1.57 in [11]; 2.96 in test [15]; 0.228 in [17]. For the same compound, the composite z-score was found to be 0.49 in test [18], 0.763 in test [19] and 0.209 in test [20]. Further, the z-score is -3.35 (inactive) in test [8]; 1.01 (inactive) in [12]; 1.41 (inactive) in test [13]; 14.9 (active) in test [14]; 0.0267 (inactive) in test [16].
As to `[N-]=[N+]=NCc1ccccc1[C@H]1OC(c2ccc(OCCCO)cc2)=N[C@@]1(CCS(=O)(=O)c1ccccc1)C(=O)NCC(O)CO` (stereo not given in full), the composite z-score was 0.115 in test [1]; -0.191 in test [2]; 0.252 in test [3]; 0.564 in test [4]; 1.47 in test [5]; 1.25 in [6]. Also, the composite z-score is 1.36 in [7]; 1.46 in test [9]; 0.126 in test [10]; 1.56 in test [11]; 3.79 in [15]; 0.0761 in [17]. The composite z-score was found to be 0.286 in [18], 1.06 in test [19] and 0.178 in [20]. For the same compound, the z-score is 0.515 (inactive) in test [8]; 0.633 (inactive) in test [12]; -0.107 (inactive) in [13]; 3.65 (inactive) in test [14]; -0.28 (inactive) in test [16].
